Here are results for 32 compounds from PubChem BioAssay (Tox21).

Several values for one entry are separate records, joined by “and”; a condition that tells them apart may be missing. Identical values can stand only once. Results filed as inconclusive are left out. Some structures have more than one record in an assay (separate samples or runs), and their calls can disagree. Activity calls are given as the source filed them. Unless noted, calls follow the shape of the dose curve; as a rule, active = well fitted cell-killing curve with a large enough effect in the repeat runs (not every such curve was filed as active); inconclusive = weak or mixed curves, or effect the other way; inactive = no such curve, though single readings can be large or run the other way.
% is scaled to controls: 0 for no effect and ±100 for the full control effect.

Chain of Bile acid receptor (Homo sapiens) (Q96RI1 whole entry, looked up): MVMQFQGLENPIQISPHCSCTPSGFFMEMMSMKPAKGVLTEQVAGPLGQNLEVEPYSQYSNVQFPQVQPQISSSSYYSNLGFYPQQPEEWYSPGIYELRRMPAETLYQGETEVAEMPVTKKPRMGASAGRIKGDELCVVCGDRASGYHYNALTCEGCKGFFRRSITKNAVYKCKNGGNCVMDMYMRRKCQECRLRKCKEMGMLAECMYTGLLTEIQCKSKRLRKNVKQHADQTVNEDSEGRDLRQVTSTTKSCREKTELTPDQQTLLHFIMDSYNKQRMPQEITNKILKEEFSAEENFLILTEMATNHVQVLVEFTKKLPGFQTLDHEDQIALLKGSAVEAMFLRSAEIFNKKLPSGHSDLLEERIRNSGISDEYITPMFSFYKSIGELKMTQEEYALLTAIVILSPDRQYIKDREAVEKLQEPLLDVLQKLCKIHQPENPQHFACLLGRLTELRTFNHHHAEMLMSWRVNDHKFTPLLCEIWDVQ

For the first experiment, the target named is Bile acid receptor (Homo sapiens) (UniProt Q96RI1). Put plainly: qHTS assay to identify small molecule agonists of the farnesoid-X-receptor (FXR) signaling pathway (AID 743220; active = well fitted activation curve with a large enough effect in the signal ratio in the repeat runs, not every such curve was filed as active; the % refers to the signal ratio). The conditions noted are these: HEK293T FXR-UAS-bla, beta-lactamase FRET ratio, 16 h; series mostly up to 62.6 µM; activation: at the top concentration. In a few lines:
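FXR-UAS-bla HEK 293T cells carrying a UAS-driven beta-lactamase reporter were plated for 5 h at 37C/5% CO2, then exposed to DMSO-dissolved Tox21 10K compounds for 16 h at 37C. A LiveBLAzer B/G FRET substrate was loaded for 2 h at room temperature before fluorescence reading.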
On to `C[C@@H](NCCCc1cccc(C(F)(F)F)c1)c1cccc2ccccc12`, for which the “activation” value is -0.708% (inactive).

Consider `NNc1nc(-c2ccc(N)cc2)cs1`, for which the “activation” value is 0.983% (inactive). As for `CCCCN(CCCC)c1ccc(C(=O)c2ccccc2C(=O)O)c(O)c1`, the “activation” value is -1.4% [at 81.1 µM] (inactive). On the same count and under the same terms, the result for `C[n+]1cc2c3c(ccc2c2ccc4cc5c(cc4c21)OCO5)OCO3` reads 1.32% [at 29.1 µM] (inactive); that for `CC(C)(C)C(=O)OCOC(=O)C1N2C(=O)CC2S(=O)(=O)C1(C)C` (stereo unspecified), -0.83% (inactive).

System in another experiment: not listed separately
As to the kind of experiment: qHTS assay to identify small molecule antagonists of the farnesoid-X-receptor (FXR) signaling pathway - cell viability counter screen (AID 743221). Also: nearly all actives have a fitted effect of over 50% in size. Also: potency is read from the fitted curve at half-maximal effect. Particulars: FXR-bla HEK293T viability, CellTiter-Glo luminescence, 16 h; series mostly up to 62.6 µM; activity change, negative = cytotoxicity: at the top concentration. The essentials:
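After a 5 h settling period, FXR-bla HEK 293T cells receive compound and chenodeoxycholic acid (50 uM final) and incubate 16 h at 37 C; CellTiter-Glo luminescence, read after 30 min at room temperature, reports cell viability.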
`O=C1CCCc2c1cc1ccc3cccc4ccc2c1c34`: the “activity change, negative = cytotoxicity” value was -4.58% [at 81.1 µM] (inactive). Same read-out and setting: the result for `NC(=O)CC[C@@H]1NC(=O)[C@H](Cc2ccccc2)NC(=O)[C@H](Cc2ccc(O)cc2)NC(=O)CCSSC[C@@H](C(=O)N2CCC[C@H]2C(=O)N[C@@H](CCCN=C(N)N)C(=O)NCC(N)=O)NC(=O)[C@H](CC(N)=O)NC1=O` reads 1.24% (inactive). With `C=CC(=O)OCCn1c(=O)n(CCOC(=O)C=C)c(=O)n(CCOC(=O)C=C)c1=O`, the Potency was 34.7 µM (active). Regarding `C[C@H](CCC(=O)O)[C@H]1CC[C@H]2[C@@H]3CC[C@@H]4C[C@H](O)CC[C@]4(C)[C@H]3CC[C@]12C`, the Potency entry is “inactive and 43.6 µM (active)”.

Take `CCCCCCCCCCCC(=O)NCCCN(C)C`: the Potency was 49 µM (active).

On to `CCCCCCCC[P+](CCCCCCCC)(CCCCCCCC)CCCCCCCC`, for which the Potency was 17.3 µM (active). Still for that read-out and setting: the result for `CCCC(c1cc(C(C)(C)C)c(O)cc1C)c1cc(C(C)(C)C)c(O)cc1C` reads 19.7 µM (active); that for `CC/C(=C(\c1ccc(O)cc1)c1ccc(OCCN(C)C)cc1)c1ccccc1`, 24.6 µM (active).

For `CC(C)(C)C(=O)OCOC(=O)[C@@H]1N2C(=O)[C@@H](NC(=O)[C@H](N)c3ccccc3)[C@H]2SC1(C)C`, the “activity change, negative = cytotoxicity” value was 0.937% (inactive). Regarding `O=C(Oc1cccc2cccnc12)c1ccccc1`, the Potency was 8.41 µM (active). With `CCCCC(CC)CN=C(N)NC(N)=NCCCCCCN=C(N)NC(N)=NCC(CC)CCCC` (stereo unspecified), the Potency is 21.1 µM (active). Consider `Clc1ccc2cc3ccccc3cc2c1`, for which the “activity change, negative = cytotoxicity” value is 4.36% (inactive). In the case of `CN(C)c1ccc(C2(c3ccc(N(C)C)cc3)OC(=O)c3cc(N(C)C)ccc32)cc1`, the “activity change, negative = cytotoxicity” value is 0.0382% (inactive). For the compound `CC(=O)N1CCN(c2ccc(OC[C@H]3CO[C@](Cn4ccnc4)(c4ccc(Cl)cc4Cl)O3)cc2)CC1`, the Potency is 54.9 µM (active).

In the case of `Cc1[nH]cnc1C[C@H]1CCc2c(C)c3ccccc3n2C1=O`, the “activity change, negative = cytotoxicity” value is 9.75% (inactive). Consider `C=CC(=O)OCC(CO)(COCC(COC(=O)C=C)(COC(=O)C=C)COC(=O)C=C)COC(=O)C=C`, for which the Potency was 9.65 µM (active).

As for `NNc1nc(-c2ccc(N)cc2)cs1`, the “activity change, negative = cytotoxicity” value was -6.74% (inactive). For the compound `CC(C)c1ccc2c(c1)CC[C@H]1[C@](C)(CN)CCC[C@]21C`, the Potency is 54.9 µM (active). With `[Cl][Bi]([Cl])([c]1ccccc1)([c]1ccccc1)[c]1ccccc1`, the Potency was 10.9 µM (active).

For the compound `Cc1cc(CCN2CCN(c3nsc4ccccc34)CC2)cc2c1NC(=O)CC2(C)C`, the Potency was 38.9 µM (active). On the same count and under the same terms, the result for `CCCCN(CCCC)c1ccc(C(=O)c2ccccc2C(=O)O)c(O)c1` reads 44.1 µM (active); that for `Oc1cc2ccccc2c2ccccc12`, 9.77 µM (active). For the compound `C=CC(=O)OCC(CO)(COC(=O)C=C)COC(=O)C=C`, the Potency was 34.8 µM (active) and 30.9 µM (active).

For `C[n+]1cc2c3c(ccc2c2ccc4cc5c(cc4c21)OCO5)OCO3`, the Potency was 1.46 µM (active). As to `COc1ccc(C(=O)/C(Br)=C\C(=O)O)cc1`, the “activity change, negative = cytotoxicity” value was -4.95% (inactive).

Take `CCN(Cc1cccnc1)C(=O)c1cccc(Cl)c1[C@]1(C)C(=O)N(Cc2ccc(OC)cc2OC)c2ccc(Cl)cc21`: the Potency was 11.5 µM (active).

Take `CS(=O)(=O)CCNCc1ccc(-c2ccc3ncnc(Nc4ccc(OCc5cccc(F)c5)c(Cl)c4)c3c2)o1`: the Potency was 26.6 µM (active). On the same count and under the same terms, the result for `CN(C)C(=O)C1(N2CCCCC2)CCN(CC[C@@]2(c3ccc(Cl)c(Cl)c3)CN(C(=O)c3ccccc3)CCO2)CC1` reads 32.4 µM (active); that for `CCCCCCCCCCCCc1ccc(O)cc1`, 43.6 µM (active). As to `CC(C)(C)C(=O)OCOC(=O)C1N2C(=O)CC2S(=O)(=O)C1(C)C` (stereo unspecified), the “activity change, negative = cytotoxicity” value is -7.39% (inactive). With `O=S1(=O)CC(Cl)(Cl)C(Cl)(Cl)C1`, the Potency was 9.77 µM (active).
